Consider five compounds from PubChem BioAssay.

Assay [1] in a line: yeast TOR pathway RPL19A-GFP modulators, primary screen, cell-based, S. cerevisiae, multiplex flow cytometry (AID 1862; in the data active means percent of DMSO control GFP below about 86%;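 further: lower values mimic rapamycin by blocking the RPL19A rise seen in DMSO cells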). The conditions noted are these: S. cerevisiae RPL19A-GFP strain, flow cytometry fluorescence, 3 h; at 10 µM; stronger effect = lower value. On the technique in general: A flow cytometer gives signals particle by particle.
Assay [2] is described as follows: modulators of MEP2-GFP levels in yeast, primary screen, S. cerevisiae, multiplex flow cytometry (AID 1867;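 active means GFP response, as percent of the DMSO control, above the screen-wide mean plus 3 SD, about 139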;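 further: median GFP channel fluorescence of barcode-gated MEP2-GFP cells measured by flow cytometry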). The conditions noted are these: S. cerevisiae MEP2-GFP strain, 3 h, at 10 µM, stronger effect = higher value, 100% means same as DMSO wells.
Assay [3] in a line: modulators of CIT2-GFP expression in yeast, primary screen, S. cerevisiae, GFP fusion, multiplex flow cytometry (AID 1870;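 active means percent response above a set limit, the screen-wide mean plus 3 SD, cut at about 130% in these data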;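 further: barcoded CIT2-GFP strain pooled with four other GFP strains with rapamycin as positive control; median GFP fluorescence per well over plate mean of DMSO wells so 100% = DMSO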). The following applies: 3 h, at 10 µM, stronger effect = higher value.
Assay [4] in a line: modulators of LAP4-GFP expression in yeast, primary screen, S. cerevisiae, multiplex flow cytometry (AID 1873;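 active means GFP signal, as percent of the solvent control, above the screen mean plus 3 SD, about 149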). The conditions noted are these: 3 h, at 10 µM, stronger effect = higher value.
Assay [5] can be described thus: modulators of AGP1-GFP expression in yeast TOR pathway, primary screen, cell-based, multiplex flow cytometry, S. cerevisiae (AID 1887;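 active means GFP signal above the screen-wide mean plus 3 SD, that is over about 124.5% of the solvent control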;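 further: AGP1-GFP fusion strain of S. cerevisiae within a five-strain barcoded multiplex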). The conditions noted are these: 3 h, at 10 µM, stronger effect = higher value.
Assay [6] can be described thus: inhibitors of CD8+ T cell-vesicle binding, pilot screen, LFA-1/ICAM-1 modulator project, MLPCN validation set, flow cytometry (AID 2523;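 active means response below a set limit, under 55% cells CD8-positive and vesicle-bound, and CD8 cells' 90th-percentile brightness under 279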;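 on vesicle binding response: mean PE anti-B7-1 fluorescence of CD8+ cells relative to row control; 100% = QL9-loaded vesicles with DMSO vehicle in the same plate row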). The following applies: 2C mouse CD8+ T cells, at 7 µM, stronger effect = lower value; double positive events: measured here: CD8+/vesicle+ event percentage.
Assay [7] concerns the target Integrin beta-1 (Homo sapiens) + Integrin alpha-4 (Homo sapiens) (UniProt P13612+P05556). The assay is described as follows: inhibition of HUTS-21 binding to VLA-4, pilot screen, VLA-4 allosteric modulator project, U937 cells, HUTS-21 mAb, flow cytometry, validation set (AID 2674;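 active means inhibition above 50%, about 3 SD of the validation set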;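 further: antibody binding induced by the VLA-4 ligand LDV present at three times its Kd; 0% = LDV ligand with antibody and no compound and 100% = antibody without LDV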). The conditions noted are these: HUTS-21 LIBS mAb binding, at 6.7 µM, stronger effect = higher value, binding induced by LDV ligand.

A short description of assay [8]: superoxide lowering in aged yeast cells, pilot screen, validation compound set (AID 2706;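 active means superoxide response below 65% of plate, a cut near 3 SD across the whole screen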;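 further: yeast exposed to compound for one week at 30 degrees C before staining; 100% = mean of all compound wells on the same plate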). The conditions noted are these: S. cerevisiae aging, superoxide DHE fluorescence; at 10 µM, stronger effect = lower value.
For assay [9], the target named is Beta-adrenergic receptor kinase 1 (Homo sapiens) (UniProt P25098). The assay is described as follows: GRK2 binders displacing RNA aptamer, biochemical, validation, human GRK2, bead flow cytometry (AID 488806;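 active means aptamer binding inhibition above 30%, about 3 SD of noise from non-fluorescent compounds; inactive means inhibition at or below 30%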). The following applies: bead-bound GRK2, FAM-aptamer displacement, at 10 µM, stronger effect = higher value.
Chain of Beta-adrenergic receptor kinase 1 (Homo sapiens) (P25098 whole entry, looked up): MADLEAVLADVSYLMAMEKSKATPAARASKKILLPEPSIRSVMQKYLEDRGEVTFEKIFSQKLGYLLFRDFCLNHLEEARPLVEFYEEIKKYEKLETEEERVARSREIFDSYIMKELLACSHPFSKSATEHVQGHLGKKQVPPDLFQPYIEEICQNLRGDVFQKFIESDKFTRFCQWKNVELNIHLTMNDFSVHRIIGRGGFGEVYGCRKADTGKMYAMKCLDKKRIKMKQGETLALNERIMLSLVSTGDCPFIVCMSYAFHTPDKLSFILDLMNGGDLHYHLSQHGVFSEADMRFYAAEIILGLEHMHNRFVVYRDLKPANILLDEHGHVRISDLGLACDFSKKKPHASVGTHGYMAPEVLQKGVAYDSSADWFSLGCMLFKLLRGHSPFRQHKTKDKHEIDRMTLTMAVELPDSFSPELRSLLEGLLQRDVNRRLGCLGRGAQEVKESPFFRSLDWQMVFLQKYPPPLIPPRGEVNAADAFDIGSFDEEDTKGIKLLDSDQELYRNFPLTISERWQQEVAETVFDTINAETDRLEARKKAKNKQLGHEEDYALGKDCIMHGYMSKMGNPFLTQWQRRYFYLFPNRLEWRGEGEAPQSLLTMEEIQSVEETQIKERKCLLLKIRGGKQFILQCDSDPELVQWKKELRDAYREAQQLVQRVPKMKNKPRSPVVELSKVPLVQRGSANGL
The target of assay [10] is AP-2 complex subunit beta (Homo sapiens) (UniProt P63010). The assay is described as follows: inhibitors of arrestin peptide binding to AP2, pilot screen, biochemical, validation set, GST-AP2 beads, flow cytometry (AID 504541;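 active means inhibition above 54%, about 3 SD of non-fluorescent compounds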;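 further: AP2 carries R879A mutation and is captured from E. coli lysate; bead-bound FITC arrestin peptide fluorescence measuring arrestin peptide binding to AP2; 0% = DMSO wells and 100% = excess unlabeled arrestin peptide control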). The conditions noted are these: FITC arrestin peptide, at 10 µM, stronger effect = higher value, AP2 beta2 appendage fragment, R879A mutant.
Chain of AP-2 complex subunit beta (Homo sapiens) (P63010 whole entry, looked up, the tested form may be a part, one chain of several): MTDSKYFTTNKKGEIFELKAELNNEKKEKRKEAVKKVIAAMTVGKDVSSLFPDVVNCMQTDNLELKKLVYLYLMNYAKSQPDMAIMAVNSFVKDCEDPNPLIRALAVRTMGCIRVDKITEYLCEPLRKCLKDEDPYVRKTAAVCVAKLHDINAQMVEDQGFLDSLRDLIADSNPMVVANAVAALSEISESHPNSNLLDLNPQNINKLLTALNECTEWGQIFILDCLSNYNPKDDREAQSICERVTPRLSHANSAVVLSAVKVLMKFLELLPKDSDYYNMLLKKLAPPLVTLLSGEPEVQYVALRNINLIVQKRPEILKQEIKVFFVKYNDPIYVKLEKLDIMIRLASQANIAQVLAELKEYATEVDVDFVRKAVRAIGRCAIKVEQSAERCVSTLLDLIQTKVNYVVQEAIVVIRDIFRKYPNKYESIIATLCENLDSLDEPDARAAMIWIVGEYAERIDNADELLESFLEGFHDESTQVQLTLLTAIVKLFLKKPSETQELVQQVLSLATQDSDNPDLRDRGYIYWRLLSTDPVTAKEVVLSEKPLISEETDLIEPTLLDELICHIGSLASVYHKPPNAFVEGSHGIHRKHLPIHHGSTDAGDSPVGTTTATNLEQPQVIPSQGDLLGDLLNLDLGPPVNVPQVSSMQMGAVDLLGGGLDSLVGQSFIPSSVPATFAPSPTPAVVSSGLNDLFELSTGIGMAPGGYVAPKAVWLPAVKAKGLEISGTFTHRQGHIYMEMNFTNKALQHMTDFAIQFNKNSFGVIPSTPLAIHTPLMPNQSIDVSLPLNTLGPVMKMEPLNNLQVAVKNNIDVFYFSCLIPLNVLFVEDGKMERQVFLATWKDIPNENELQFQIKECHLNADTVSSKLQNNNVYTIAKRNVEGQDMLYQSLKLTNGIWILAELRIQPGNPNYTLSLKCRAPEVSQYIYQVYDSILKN
The nature of assay [11]: yeast V-ATPase proton transport modulators, S. cerevisiae, pHLuorin, HTS validation (AID 504600; in the data active means response above about 15%;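 further: plate controls were DMSO for no effect and reference compound for full effect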). The following applies: S. cerevisiae pHLuorin cytosolic pH, at 10 µM, stronger effect = higher value.
The subject of assay [12] is anti-desmoglein-3 scFv antibody binding to human DSG3. The assay is described as follows: inhibitors of anti-DSG3 scFv binding to DSG3, pilot screen, biochemical, validation compound set, bead-based, flow cytometry (AID 588368;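 active means binding below the plate cutoff, the plate median minus 3 SD, with a reading above zero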;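 further: signal is the median channel fluorescence of bead-bound GFP antibody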). The following applies: Protein G beads, DSG3-Fc, scFv-GFP binding, at 10 µM, stronger effect = lower value.
Assay [13] can be described thus: inhibitors of fungal efflux pumps CDR1, CDR2, MDR1, pilot screen, validation compound set, multiplex, phenotypic (AID 588506).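 Further: Nile Red retained in cells so higher fluorescence means more efflux inhibition; 0 = negative control wells and 1 = enniatin B 25 µM full block.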 The conditions noted are these: S. cerevisiae pump-expressing triplex, Nile Red efflux flow cytometry; at 10 µM; stronger effect = higher value; the pumps come from Candida albicans.
Assay [14] deals with ATP-binding cassette sub-family B member 6 (Homo sapiens) (UniProt Q9NP58). The assay is described as follows: ABCB6 transporter inhibitors, pilot screen, K562-ABCB6 cells, flow cytometry, validation set (AID 588550;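 active means inhibition above the screen-wide mean plus 3 SD, about 51%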;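 further: 0% = DMSO wells and 100% = benzethonium chloride 70 µM positive control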). The following applies: K562-ABCB6 porphyrin accumulation, 1 h, at 10 µM, stronger effect = higher value.
Chain of ATP-binding cassette sub-family B member 6 (Homo sapiens) (Q9NP58 whole entry, looked up): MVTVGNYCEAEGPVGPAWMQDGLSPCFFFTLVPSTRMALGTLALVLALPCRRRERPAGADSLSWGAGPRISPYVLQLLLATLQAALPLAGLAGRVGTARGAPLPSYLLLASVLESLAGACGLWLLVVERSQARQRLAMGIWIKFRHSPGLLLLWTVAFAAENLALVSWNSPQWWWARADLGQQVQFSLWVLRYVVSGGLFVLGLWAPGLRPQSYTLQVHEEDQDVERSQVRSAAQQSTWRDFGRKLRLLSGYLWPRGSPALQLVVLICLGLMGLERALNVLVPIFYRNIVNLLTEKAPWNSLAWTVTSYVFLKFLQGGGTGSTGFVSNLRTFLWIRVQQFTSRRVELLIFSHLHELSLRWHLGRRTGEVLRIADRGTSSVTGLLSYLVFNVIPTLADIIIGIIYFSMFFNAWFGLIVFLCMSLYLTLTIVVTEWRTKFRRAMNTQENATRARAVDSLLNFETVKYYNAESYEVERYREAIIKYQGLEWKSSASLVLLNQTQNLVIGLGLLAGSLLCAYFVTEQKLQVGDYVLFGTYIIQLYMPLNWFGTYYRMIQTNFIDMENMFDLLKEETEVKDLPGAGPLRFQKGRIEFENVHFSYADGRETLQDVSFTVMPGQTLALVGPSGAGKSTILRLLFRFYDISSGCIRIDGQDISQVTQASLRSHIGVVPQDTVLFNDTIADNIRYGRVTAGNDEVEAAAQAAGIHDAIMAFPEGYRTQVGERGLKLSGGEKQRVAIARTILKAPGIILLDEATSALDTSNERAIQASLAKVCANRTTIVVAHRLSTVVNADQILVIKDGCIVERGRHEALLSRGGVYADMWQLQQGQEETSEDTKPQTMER
Assay [15] in a line: promoters of myeloid differentiation in arrested cells, primary screen, cell-based, GFP/MAC1 double positive, flow cytometry, validation set (AID 588685;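 active means differentiation response of at least 50%, scaled between solvent and reference control, from cells with both markers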;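 further: compound exposure lasts four days before antibody staining and flow analysis; 0% = DMSO wells and 100% = 5 µM fulvestrant positive control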). The following applies: ER-HoxA9 marrow cells, stronger effect = higher value, normalized: vehicle 0, fulvestrant 100.

Records with an inconclusive call do not appear. Active and inactive are the calls of the source.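 How the source made its calls, unless noted: active means efflux inhibition above 0.42, the validation set average plus 4 SD; inconclusive means no clear call, values can overlap the other calls; inactive means the rest.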

Chain of Integrin beta-1 (Homo sapiens) + Integrin alpha-4 (Homo sapiens) (P05556 whole entry, looked up): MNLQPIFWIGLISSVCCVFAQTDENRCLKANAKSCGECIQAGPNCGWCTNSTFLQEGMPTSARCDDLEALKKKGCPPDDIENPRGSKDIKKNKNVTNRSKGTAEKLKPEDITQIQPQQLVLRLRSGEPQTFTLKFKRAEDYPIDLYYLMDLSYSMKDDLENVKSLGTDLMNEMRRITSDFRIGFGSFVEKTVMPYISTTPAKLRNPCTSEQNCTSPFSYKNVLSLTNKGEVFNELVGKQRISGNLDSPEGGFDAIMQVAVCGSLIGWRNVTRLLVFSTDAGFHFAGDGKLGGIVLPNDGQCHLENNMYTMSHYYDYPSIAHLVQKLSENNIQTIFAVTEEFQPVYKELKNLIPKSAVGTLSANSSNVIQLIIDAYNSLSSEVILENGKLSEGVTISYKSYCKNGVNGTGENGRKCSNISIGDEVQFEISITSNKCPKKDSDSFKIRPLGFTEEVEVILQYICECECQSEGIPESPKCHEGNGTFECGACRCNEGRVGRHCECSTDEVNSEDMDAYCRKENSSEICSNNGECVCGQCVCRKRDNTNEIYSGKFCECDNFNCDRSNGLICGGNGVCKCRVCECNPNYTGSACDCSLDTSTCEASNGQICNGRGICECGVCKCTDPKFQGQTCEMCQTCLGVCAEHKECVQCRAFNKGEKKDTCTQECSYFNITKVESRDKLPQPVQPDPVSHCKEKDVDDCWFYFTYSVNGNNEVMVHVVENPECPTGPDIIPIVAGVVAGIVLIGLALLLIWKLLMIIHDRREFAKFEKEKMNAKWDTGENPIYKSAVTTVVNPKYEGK
Chain of Integrin beta-1 (Homo sapiens) + Integrin alpha-4 (Homo sapiens) (P13612 whole entry, looked up): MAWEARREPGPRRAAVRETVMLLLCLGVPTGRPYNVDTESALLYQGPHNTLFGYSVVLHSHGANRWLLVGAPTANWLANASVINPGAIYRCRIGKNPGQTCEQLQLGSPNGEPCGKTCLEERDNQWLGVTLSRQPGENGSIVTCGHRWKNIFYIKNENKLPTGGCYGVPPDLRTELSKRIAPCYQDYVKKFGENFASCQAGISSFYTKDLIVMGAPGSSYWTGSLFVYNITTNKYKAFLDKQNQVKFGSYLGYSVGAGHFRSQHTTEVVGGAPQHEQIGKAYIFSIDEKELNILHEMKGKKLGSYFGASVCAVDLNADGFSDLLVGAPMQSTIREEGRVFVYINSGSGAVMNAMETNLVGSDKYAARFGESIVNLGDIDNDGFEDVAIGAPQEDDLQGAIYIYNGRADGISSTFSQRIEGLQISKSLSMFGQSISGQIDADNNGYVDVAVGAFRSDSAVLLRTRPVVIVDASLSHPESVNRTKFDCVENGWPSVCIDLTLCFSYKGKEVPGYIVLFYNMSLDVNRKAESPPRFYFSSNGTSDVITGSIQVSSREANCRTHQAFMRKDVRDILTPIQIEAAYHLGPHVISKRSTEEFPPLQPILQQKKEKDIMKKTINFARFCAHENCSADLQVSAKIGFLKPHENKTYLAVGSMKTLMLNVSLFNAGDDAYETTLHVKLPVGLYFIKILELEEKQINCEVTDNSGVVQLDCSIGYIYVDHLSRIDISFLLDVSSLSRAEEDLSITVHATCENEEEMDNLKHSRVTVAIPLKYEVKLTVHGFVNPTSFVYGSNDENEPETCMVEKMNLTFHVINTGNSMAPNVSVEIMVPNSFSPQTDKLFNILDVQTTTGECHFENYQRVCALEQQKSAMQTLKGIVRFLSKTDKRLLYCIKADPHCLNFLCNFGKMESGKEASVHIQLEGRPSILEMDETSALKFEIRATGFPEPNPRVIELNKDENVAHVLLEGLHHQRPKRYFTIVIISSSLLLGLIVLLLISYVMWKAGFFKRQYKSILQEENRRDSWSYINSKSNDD

Consider `CCN(CC)CCNc1ccc(CO)c2sc3ccccc3c(=O)c12`, for which the percent of DMSO control GFP in assay [1] was 104% (inactive). The GFP response vs DMSO in assay [2] is 109% (inactive); in assay [4], 112% (inactive). Also, the percent response of DMSO control in [3] is 112% (inactive). Also, the GFP response, % of DMSO in assay [5] was 103% (inactive). Also, in assay [6], the double positive events is 47.8%. Moreover, in assay [6], the vesicle binding response was 231% (inactive). Besides, the inhibition (in general, the drop in the measured response relative to a control, in per cent) in assay [7] was 21.2% (inactive); in assay [10] it was -0.76% (inactive); in [14] it was 8% (inactive). The superoxide response (% of plate) in assay [8] is 109% (inactive). Besides, the aptamer binding inhibition in assay [9] was -5% (inactive). Also, the response in assay [11] is 2.76% (inactive). For the same compound, the binding (% of control) in [12] was 120% (inactive). The efflux inhibition (fraction of control) in assay [13] is -0.39 (inactive). Also, the differentiation response in assay [15] was -8.27% (inactive).

In the case of `O=C(/C=C/c1ccco1)N1CCN(c2ccccc2)CC1`, the percent of DMSO control GFP in [1] was 103% (inactive). For the same compound, the GFP response vs DMSO in assay [2] was 90.8% (inactive); in assay [4] it was 86.3% (inactive). Moreover, the percent response of DMSO control in assay [3] was 107% (inactive). Besides, in assay [5], the GFP response, % of DMSO was 92.7% (inactive). This compound also showed a double positive events in [6] of 56.2%. The vesicle binding response in assay [6] was 210% (inactive). Also, the inhibition was 8.15% (inactive) in [7], 6.32% (inactive) in assay [10] and 5% (inactive) in assay [14]. Further, the superoxide response (% of plate) in [8] is 89% (inactive). For the same compound, the aptamer binding inhibition in assay [9] was 1% (inactive). In addition, the response in [11] was 5.81% (inactive). Further, the binding (% of control) in assay [12] is 101% (inactive). Besides, the efflux inhibition (fraction of control) in assay [13] was -0.09 (inactive). Further, the differentiation response in assay [15] was -19.6% (inactive).

Turning to `Cc1cc(OC(C(=O)O)c2ccccc2)c2c(C)c(Cc3ccccc3)c(=O)oc2c1` (stereo not given), in assay [1], the percent of DMSO control GFP is 103% (inactive). For the same compound, the values for the GFP response vs DMSO in assay [2] and in [4] were 98.9% (inactive) and 100% (inactive), respectively. Moreover, in assay [3], the percent response of DMSO control is 97.9% (inactive). For the same compound, the GFP response, % of DMSO in [5] was 95.1% (inactive). In addition, the double positive events in [6] was 54.5%. Also, the vesicle binding response in [6] is 160% (inactive). The inhibition in [7] was -3.04% (inactive); in assay [10] it was 1.35% (inactive); in assay [14], 7% (inactive). For the same compound, the superoxide response (% of plate) in assay [8] was 115% (inactive). Moreover, in [9], the aptamer binding inhibition was 2% (inactive). Further, in [11], the response is 5.52% (inactive). Moreover, the binding (% of control) in assay [12] was 95.4% (inactive). Also, the efflux inhibition (fraction of control) in assay [13] is -0.05 (inactive). Further, the differentiation response in assay [15] was -3.43% (inactive).

For the compound `CCOC(=O)c1ccc2[nH]c(C)c(CCC(C)=O)c(=O)c2c1`, in assay [1], the percent of DMSO control GFP was 102% (inactive). Moreover, the results for the GFP response vs DMSO in assay [2] and in assay [4] were 98.9% (inactive) and 88.3% (inactive), respectively. The percent response of DMSO control in assay [3] is 109% (inactive). Also, the GFP response, % of DMSO in assay [5] is 97.9% (inactive). Moreover, the double positive events in assay [6] was found to be 57.1%. For the same compound, the vesicle binding response in assay [6] was 228% (inactive). Also, the inhibition in assay [7] was 0.69% (inactive); in [10] it was 1.85% (inactive); in assay [14], 6% (inactive). Besides, in [8], the superoxide response (% of plate) is 91.5% (inactive). Further, in assay [9], the aptamer binding inhibition was 1% (inactive). Also, in assay [11], the response was 6.01% (inactive). The binding (% of control) in assay [12] is 108% (inactive). The efflux inhibition (fraction of control) in [13] is -0.12 (inactive). Moreover, in assay [15], the differentiation response is -11.5% (inactive).

Regarding `Cc1ccccc1OCCSc1nc2ncnc(N)c2[nH]1`, the percent of DMSO control GFP in [1] was 97.3% (inactive). In addition, the values for the GFP response vs DMSO in [2] and in [4] were 105% (inactive) and 99.4% (inactive), respectively. In assay [3], the percent response of DMSO control is 104% (inactive). Besides, the GFP response, % of DMSO in [5] was 103% (inactive). Moreover, in assay [6], the double positive events was determined as 51.9%. In addition, in [6], the vesicle binding response was 163% (inactive). Moreover, the inhibition in assay [7] was 8.15% (inactive); in assay [10] it was -6.91% (inactive); in assay [14] it was 1% (inactive). Also, the superoxide response (% of plate) in assay [8] was 97.8% (inactive). The aptamer binding inhibition in [9] was 2% (inactive). For the same compound, the response in assay [11] was 3.1% (inactive). For the same compound, the binding (% of control) in assay [12] is 96.7% (inactive). Also, the efflux inhibition (fraction of control) in assay [13] was 0.06 (inactive). Further, the differentiation response in [15] was -8.27% (inactive).
